We go through 40 compounds from PubChem BioAssay (EPA / NIEHS).

Structures are written as SMILES. Activity calls are given as the source filed them. The calls were made as follows: active = hit-call score of the fitted dose curve at least 0.9, where 1 is the maximum; inactive = score below 0.9.

For orientation: AC50 means the midpoint of the concentration-response curve, whichever way the signal moves.

Sequence of Hypoxia-inducible factor 1-alpha (Homo sapiens) (Q16665 whole entry, looked up): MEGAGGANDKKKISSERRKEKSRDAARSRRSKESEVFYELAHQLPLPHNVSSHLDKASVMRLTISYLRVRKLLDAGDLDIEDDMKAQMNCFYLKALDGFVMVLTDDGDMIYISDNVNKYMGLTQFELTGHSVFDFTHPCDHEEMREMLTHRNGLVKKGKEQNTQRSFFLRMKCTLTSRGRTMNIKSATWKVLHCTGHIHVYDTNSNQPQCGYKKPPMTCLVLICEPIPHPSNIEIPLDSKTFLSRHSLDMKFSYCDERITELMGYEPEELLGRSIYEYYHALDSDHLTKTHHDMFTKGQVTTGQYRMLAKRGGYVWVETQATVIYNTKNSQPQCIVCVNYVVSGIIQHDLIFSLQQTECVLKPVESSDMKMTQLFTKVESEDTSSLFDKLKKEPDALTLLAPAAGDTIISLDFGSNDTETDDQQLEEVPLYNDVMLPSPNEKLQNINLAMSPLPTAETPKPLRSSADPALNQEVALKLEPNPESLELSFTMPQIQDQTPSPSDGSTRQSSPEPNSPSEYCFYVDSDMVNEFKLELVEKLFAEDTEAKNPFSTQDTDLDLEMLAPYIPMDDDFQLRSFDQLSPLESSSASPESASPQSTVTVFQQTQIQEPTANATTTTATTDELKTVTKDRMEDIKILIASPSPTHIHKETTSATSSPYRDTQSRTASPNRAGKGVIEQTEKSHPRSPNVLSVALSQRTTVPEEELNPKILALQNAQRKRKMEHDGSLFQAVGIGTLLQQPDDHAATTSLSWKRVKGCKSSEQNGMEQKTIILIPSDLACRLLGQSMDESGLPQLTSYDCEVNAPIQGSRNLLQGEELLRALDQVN

This test concerns the target Hypoxia-inducible factor 1-alpha (Homo sapiens) (UniProt Q16665). Put plainly: ATG_HIF1a_CIS: Attagene CIS-FACTORIAL HepG2 Assay for human Hypoxia Inducible Factor 1 (HIF1A) (AID 2282951). Conditions: HepG2 Attagene cis-factorial HIF1a reporter transcription; actives raise or lower the signal. As for the experimental part: ATG_CIS is a cell-based, multiplexed-readout assay that uses HepG2, a human liver cell line, with measurements taken at 24 hours after chemical dosing in a 24-well plate.ATG_HIF1a_CIS is one of 52 assay component(s) measured or calculated from the ATG_CIS assay. It is designed to make measurements of mRNA induction, a form of inducible reporter, as detected with fluorescence intensity signals by Reverse transcription polymerase chain reaction (RT-PCR) and Capillary electrophoresis technology.Data from the assay component ATG_HIF1a_CIS was analyzed into 1 assay endpoint. This assay endpoint, ATG_HIF1a_CIS, was analyzed with bidirectional fitting relative to DMSO as the negative control and baseline of activity. Using a type of inducible reporter, measures of mRNA for gain or loss-of-signal activity can be used to understand the reporter gene at the transcription factor-level as they relate to the gene HIF1A. Furthermore, this assay endpoint can be referred to as a primary readout, because this assay has produced multiple assay endpoints where this one serves a reporter gene function. To generalize the intended target to other relatable targets, this assay endpoint is annotated to the dna binding intended target family, where the subfamily is basic helix-loop-helix protein.
Human liver HepG2 cells are transiently transfected with multiple reporter transcription units (MRTUs) in 6-well plates using FuGene 6 reagent (Roche; 3 ml FuGene/1 mg DNA). The MRTU constructs are regulated by a cis-regulating element (promoter). […] A major difference between the CIS and TRANS system is that in CIS activities of endogenous TFs are measured, whereas the TRANS assay evaluates changes in activities of exogenous, chimeric NR-Gal4 proteins. […] At the end of 24 hour incubation, total RNA was isolated using TriZol reagent (Invitrogen). The isolated RNA is then reverse-transcribed using oligo(dT) primer and Mo-MLV reverse transcriptase (Invitrogen) with DNAse I (Ambion) treatment for 30 min. The one-tenth of the produced cDNA was amplified by PCR using Taq DNA polymerase (Invitrogen) and two reporter sequence-specific primers. The PCR products were fluorescently labeled by primer extension with 6-arboxyfluorescein (6-FAM) 5'-labeled reporter sequence-specific primer (2 min at 95 C, 20 s at 68 C and 10 min at 72 C) and these products were digested with 5U of HpaI (New England Biolabs) for 2h at 37 C. The fragments were purified using Qiaquick PCR columns (Qiagen), analyzed on an ABI 3130xL genetic analyzer (Applied Biosystems) with peak positions identified by using a set of X-rhodamine (ROX)-labeled MapMarker1000 molecular weight standards (BioVentures). The raw capillary electrophoresis data was processed using Attagraph software (Attagene).
Regarding `CCc1ccc(C)nc1`, the call was inactive.
On the same count and under the same terms, to `CCN(CC)c1ccc2c(c1)Oc1cc(N(CC)CC)ccc1C21OC(=O)c2ccccc21` belongs “inactive”.
Take `CCCCCCCCn1sc(Cl)c(Cl)c1=O`: the AC50 is 16.3 µM (active).
For `OCC(F)(F)C(F)(F)C(F)(F)C(F)(F)C(F)(F)C(F)(F)CO`, the call was inactive.
For the compound `O=C(c1ccccc1)c1ccc(O)cc1O`, the result was inactive.
The same measure, in the same setting: to `NC(=O)C(F)(F)C(F)(F)C(F)(F)F` belongs “inactive”; to `CN1CN(C)CN(C)C1`, “inactive”.
The same measure, in the same setting: to `O=C(O)CCC(F)(F)C(F)(F)C(F)(F)C(F)(F)C(F)(F)C(F)(F)C(F)(F)F` belongs “inactive”; to `CO[Si](CCCOCC1CO1)(OC)OC` (stereo not given), “inactive”; to `Oc1ccc(C2(c3ccc(O)c(C4CCCCC4)c3)CCCCC2)cc1C1CCCCC1`, “inactive”.
Same read-out and setting: in the case of `CC(C)(C)c1cc(CCC(=O)NCCCCCCNC(=O)CCc2cc(C(C)(C)C)c(O)c(C(C)(C)C)c2)cc(C(C)(C)C)c1O` it was “inactive”; in that of `CCN=c1cc2oc3cc(NCC)c(C)cc3c(-c3ccccc3C(=O)OCC)c-2cc1C`, “inactive”.
As to `C#CC(O)CCC` (stereo not given), the compound was classed as inactive.
The same measure, in the same setting: to `OCC(O)CC(F)(F)C(F)(F)C(F)(F)C(F)(F)C(F)(F)C(F)(F)C(F)(F)C(F)(F)F` (stereo not given) belongs “inactive”; to `C=CCOC(=O)CC(C)C`, “inactive”; to `CCOC(=O)CCC(C)=O`, “inactive”.
Still for that read-out and setting: to `OC(O)C(F)(F)C(F)(F)F` belongs “inactive”; to `CC(C)(C)c1cc(Cc2cc(C(C)(C)C)c(O)c(C(C)(C)C)c2)cc(C(C)(C)C)c1O`, “inactive”; to `Cc1cc(O)c(C(C)(C)C)cc1C(C)(C)C`, “inactive”.
Turning to `FC(F)(F)C(F)(F)C(F)(F)CC1CO1` (stereo not given), the compound was called inactive.
For the compound `CCCCCCCCCCCCCC[P+](CCCC)(CCCC)CCCC`, the compound was classed as inactive.
In the case of `CC1=CC2C3C=CC(C3)C2C1C` (stereo not given), the result was inactive.
As for `O=C(O)C(F)(F)C(F)(F)C(F)(F)C(=O)O`, the call was inactive.
As for `CCN(CCO)S(=O)(=O)C(F)(F)C(F)(F)C(F)(F)C(F)(F)C(F)(F)C(F)(F)C(F)(F)C(F)(F)F`, the result was inactive.
Still for that read-out and setting: in the case of `CCCCOC(=O)[C@H](C)O` it was “inactive”; in that of `O=C1OC(=O)c2ccc3c4c(ccc1c24)C(=O)OC3=O`, “inactive”.
The same measure, in the same setting: in the case of `C=CC(=O)OCCC(F)(F)C(F)(F)C(F)(F)C(F)(F)F` it was “inactive”; in that of `c1ccc(C[P+](c2ccccc2)(c2ccccc2)c2ccccc2)cc1`, “inactive”.
Same read-out and setting: to `O=S(=O)(OCC(F)(F)F)C(F)(F)C(F)(F)C(F)(F)C(F)(F)F` belongs “inactive”; to `Nc1c(Br)cc([N+](=O)[O-])cc1Br`, “inactive”; to `O=c1[nH]cccc1O`, “inactive”.
For the compound `CCCCCCCC/C=C\CCCCCCCC(=O)N(C)CC(=O)O`, the compound was called inactive.
Still for that read-out and setting: in the case of `OCC(O)CC(F)(F)C(F)(F)C(F)(F)C(F)(F)F` (stereo not given) it was “inactive”; in that of `CC(C)CC=C(C=O)c1ccccc1`, “inactive”; in that of `NC(=O)C(F)(F)C(F)(F)C(F)(F)C(F)F`, “inactive”.
On the same count and under the same terms, in the case of `Cc1ccc(S(=O)(=O)C(I)I)cc1` it was “inactive”.
On to `CCOC(C=C(C)CCC=C(C)C)OCC`, for which the compound was classed as inactive.
Same read-out and setting: to `CC(C)OC(=O)COc1ccc(Cl)cc1Cl` belongs “inactive”.
Turning to `CNS(=O)(=O)C(F)(F)C(F)(F)C(F)(F)C(F)(F)C(F)(F)C(F)(F)C(F)(F)C(F)(F)F`, the AC50 is 24.4 µM (active).
In the case of `CCCCC(CC)COC(=O)c1ccc(N(C)C)cc1` (stereo not given), the outcome was inactive.
